Compound activity deposited in PubChem BioAssay by Broad Institute.
BL2 CD40 inh – CD40 pathway inhibition in BL2 cells | inhibition, % at 10 µM | AID 1053188 | BL2 NF-kB luciferase reporter, CD40L-induced, 4 h | hit rate 0.94% among 83,000;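 active = mean inhibition of at least 50% with a set share of replicates also reaching that level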;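 also: 0% = neutral control wells and 100% = IKK inhibitor VII at 50 µM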
* hit, by the source's call; ! = repeats disagree; [ ] = another dose, or the depositor's remark. The entries come from a sample that favours hits as a whole.

SMILES | BL2 CD40 inh
N#C/C(=C(\N)Sc1ccc(N)cc1)c1ccccc1C(F)(F)F | -6[25 µM]
CN(C)C(=O)C(CCN1CCC(O)(c2ccc(Cl)cc2)CC1)(c1ccccc1)c1ccccc1 | 50*
COc1ccc2c3c([nH]c2c1)[C@@H](CO)N(Cc1ccccn1)CC31CCN(C(C)=O)CC1 | -10[25 µM]
O=c1[nH]c(=O)n(C2CC(O)C(CO)O2)cc1Br (configuration not stated) | -10
C/C=C/c1ccccc1[C@@H]1[C@@H](CO)N(C(=O)Cc2ccccn2)[C@H]1C#N | 9[25 µM]
O=S(c1ccccc1O)S(=O)c1ccccc1O (configuration not stated) | 82*
Cc1ccnc(NC(c2cccnc2)c2ccc3cccnc3c2O)c1 (configuration not stated) | -33
C[C@@H]1CCCCO[C@@H](CN(C)CC2CCCCC2)[C@H](C)CN([C@H](C)CO)C(=O)c2cc(NC(=O)Nc3ccc(C(F)(F)F)cc3)ccc2O1 | -8
COc1ccccc1C(=O)N1C[C@@H]2[C@H](c3ccccc31)[C@H](CO)N2CC1CCCC1 | 16[25 µM]
Cc1ccc(CN2C(=O)S/C(=C\c3ccccc3OCC(=O)O)C2=O)cc1 | 7
C[C@@H]1CN([C@H](C)CO)C(=O)c2ccccc2-c2ccccc2CO[C@H]1CN(C)C(=O)Nc1cccc(Cl)c1Cl | 17[25 µM]
CC(C)C(=O)NC(c1ccc([N+](=O)[O-])cc1)c1c(O)ccc2ccccc12 (configuration not stated) | 11
O=C(NC1CC1)c1cc2ccccc2o1 | -4
COc1cccc(C#Cc2ccc([C@@H]3[C@@H](C#N)N(C(=O)C4CCCC4)[C@@H]3CO)cc2)c1 | -27
CCC(=O)N[C@@H]1C=C[C@@H](CC(=O)NCC2CC2)O[C@H]1CO | 1
CC(C)NC(=O)N1[C@H](C#N)[C@@H](c2ccc(C#CC3CCCCC3)cc2)[C@@H]1CO | -3
O=C(C1CCCCC1)N1C[C@@H]2[C@H](c3ccccc31)[C@H](CO)N2Cc1ccccc1Cl | 11[25 µM]
CC(C)N1C(=O)/C(=C\c2nc3ccccc3c(=O)[nH]2)c2ccccc21 | 33*
COc1ccc(CN2CC3(CN(S(=O)(=O)c4ccc(C)cc4)C3)c3c([nH]c4cc(OC)ccc34)[C@H]2CO)cc1 | 55*[25 µM]
O=C(C1CC1)N1C[C@@H]2N[C@H](C1)C2c1ccc(-c2cccc(F)c2)cc1 (some centres not stated) | 60*!
CCCNC(=O)N1CC2(CCN(C(=O)Nc3cccc(F)c3)CC2)c2c(n(C)c3cc(OC)ccc23)[C@@H]1CO | 34[25 µM]
O=C(C1CCCCC1)N1C[C@H]2[C@@H](c3ccccc31)[C@H](CO)N2CC1CCOCC1 | -3[25 µM]
O=C(C[C@@H]1C[C@@H]2c3cc(NS(=O)(=O)c4ccccc4)ccc3O[C@@H]2[C@H](CO)O1)NCC(F)(F)F | 5[25 µM]
COc1cccc(CN2[C@@H](CO)[C@@H](c3ccccc3)C23CN(C(=O)C2CCCC2)C3)c1 | 2
O=C(Nc1cc(F)ccc1F)N[C@@H]1CC[C@H](CCn2cc(C3CCCC3)nn2)O[C@@H]1CO | 0
SMILES | BL2 CD40 inh
COc1ccc2c3c(n(C)c2c1)[C@@H](CO)N(C(=O)CN(C)C)CC31CN(Cc2nccs2)C1 | 3[25 µM]
COc1ccc(CN2[C@@H]3CN(C(=O)Nc4ccc(F)cc4)c4ccccc4[C@@H]3[C@@H]2CO)cc1 | -24[25 µM]
O=C(CN1CCOCC1)N[C@@H]1CC[C@H](CCn2cc(C3CCCC3)nn2)O[C@H]1CO | 2
COc1ccc(OCC(=O)OCC(=O)NCc2ccco2)cc1 | 9
COc1ccc(CNC(=O)C[C@H]2CC[C@@H](NC(=O)Nc3ccc4c(c3)OCO4)[C@H](CO)O2)cc1 | -8
Cc1noc(C)c1NC(=O)N(C)C[C@H]1OCc2ccccc2-c2ccccc2C(=O)N([C@@H](C)CO)C[C@H]1C | 6[25 µM]
O=C1CCSc2ccc(Cl)cc2N1Cc1ccccc1 | 1
Cc1ccccc1S(=O)(=O)N(C)C[C@H]1OCc2ccccc2-c2ccccc2C(=O)N([C@@H](C)CO)C[C@@H]1C | 13
Cc1ccc(C(=O)Nc2nc(-c3ccco3)c(-c3ccco3)s2)o1 | -1
CCc1cnc(N2[C@@H](C#N)[C@@H](c3ccc(C#CCC4CCCC4)cc3)[C@@H]2CO)s1 | 16[25 µM]
c1ccc(-c2nnc(-c3ccccn3)nn2)nc1 | 49*
O=C(COC(=O)c1cccs1)c1ccc2c(c1)OCCO2 | 113*
CCCN1CCC2(CC1)CN(Cc1ccccc1OC)[C@H](CO)c1c2c2ccc(OC)cc2n1C | -105
CO[C@H]1CN(C)C(=O)c2ccc(NS(C)(=O)=O)cc2OC[C@H](C)N(C(=O)C2CCCC2)C[C@@H]1C | -15
CN(C)C(=O)c1cccc(-c2ccc(C3[C@H]4CNC[C@@H]3N4C(=O)NC3CCCC3)cc2)c1 (some centres not stated) | 5
CNC[C@@H]1Oc2c(NC(C)=O)cccc2C(=O)N(C)C[C@H]1C | 5
COc1ccc(OCC(=O)OCC(=O)N2C(C)CCCC2C)cc1 (configuration not stated) | 7
O=C(NCC[C@@H]1CC[C@H](NS(=O)(=O)Cc2ccccc2)[C@@H](CO)O1)C1CCCC1 | 3
N#C[C@@H]1[C@H](c2ccc(-c3cccc(F)c3)cc2)[C@H](CO)N1C(=O)CN1CCOCC1 | 7[25 µM]
CC(C)Cc1ccc(C(C)CC2=CCC(CN(C)C)C2=O)cc1 (configuration not stated) | 94*
CC[n+]1c(/C=C(/C)SC)sc2ccccc21 | 26
COC(=O)CN1C(=S)N(c2ccc(F)cc2)C(=O)C1CC(=O)Nc1ccccc1 (configuration not stated) | 16
CCS(=O)(=O)N[C@H]1C=C[C@@H](CC(=O)NCc2ccc(Cl)cc2)O[C@@H]1CO | 1
O=C(Cc1ccccc1)N1CC[C@@H]2[C@H]1c1cc(C#Cc3cccc(F)c3)ccc1N[C@@H]2CO | 82*[25 µM]
COc1cc(C(=O)OC2CCN(C)CC2)cc(OC)c1OC | 16
SMILES | BL2 CD40 inh
CC(C)OC(=O)N(C)C[C@H]1OCc2ccccc2-c2c(n(C)c3ccccc23)C(=O)N([C@H](C)CO)C[C@@H]1C | 6
C[C@@H]1CN([C@@H](C)CO)C(=O)c2c(c3ccccc3n2C)-c2ccccc2CO[C@@H]1CN(C)Cc1ccccc1C(F)(F)F | 62*[25 µM]
C[C@H](CO)N1C[C@H](C)[C@H](CN(C)C(=O)Nc2ccnc(N3CCOCC3)c2)OCc2cn(nn2)CCCC1=O | 4[25 µM]
COc1ccccc1C#Cc1ccc([C@@H]2[C@@H](C#N)N(C(=O)C3CCCCC3)[C@@H]2CO)cc1 | -1
COc1ccc(-c2ccc3c(c2)[C@@H]2[C@@H](CCN2C(=O)C2CCC2)[C@H](CO)N3C)cc1 | 58*
O=C(C1CCOCC1)N1CC(=O)N2[C@H](CO)[C@H](c3ccc(C#CC4CCCC4)cc3)[C@H]2C1 | 10
CC(=O)Nc1ccc2c(c1)C(=O)N(C)C[C@@H](C)[C@H](CN(C)S(C)(=O)=O)O2 | -6
Cc1nc(Nc2nc3ccccc3o2)nc(C)c1C | 6
COc1cccc(CN2C[C@@H]3N[C@H](C2)C3c2ccc(-c3ccccc3OC)cc2)c1 (some centres not stated) | -2
